# Records with an inconclusive call do not appear. Activity calls are given as the source filed them. Calls come from the whole dose curve; as a rule, active = well fitted inhibition curve with a large enough effect; inconclusive = small, poorly fitted or top-dose-only effect; inactive = flat fitted curve, though single readings scatter.
# Target: Dual specificity protein kinase CLK4 (Homo sapiens) (UniProt Q9HAZ1)
# Assay: Confirmation Assay for Inhibitors of CDC-like Kinase 4 (Kinase-Glo Assay)
# Conditions: recombinant Clk4, Kinase-Glo ATP depletion luminescence; series mostly up to 47.7 µM; activity, negative = inhibition: at the top concentration
# Procedure: NIH Molecular Libraries Probe Production Centers Network [MLPCN] NIH Chemical Genomics Center [NCGC] MLPCN Grant: 1R03MH084827-01 Assay Submitter (PI): Tom Misteli NCGC Assay Overview: Clk4 (Invitrogen, cat# PV3839) was assayed using ATP and the RS repeat peptide (AnaSpec cat # 61722) as substrates. Following the Clk4 reaction, the remaining ATP levels were detected using Promega Kinase-Glo technology wherein the remaining ATP from the kinase reaction is detected using Ultra-Glo luciferase and D-luciferin which generates a bioluminescence signal from the ATP.
# NCGC Assay Protocol Summary: Two uL/well of substrate-buffer solution (100 uM RS peptide, 1 uM ATP, 25 mM Tris pH7.5, 10 mM MgCl2, 0.5 mM EGTA, 2.5 mM DTT, 0.01% Triton X-100 final concentration) was dispensed into 1536-well, assay plates (Greiner, solid white medium-binding plates) with Aurora Discovery BioRAPTR Flying Reagent Dispenser (FRD; Beckton-Dickenson). Using a Kalypsys pin tool equipped with a 1536-pin tool, 23 nL of compound solution was transferred to the assay plate. One uL/ well Clk4-buffer solution (25 nM Clk4, 25 mM Tris pH 7.5, 10 mM MgCl2, 0.5 mM EGTA, 2.5 mM DTT, 0.01% Triton X-100, final concentrations) was then added using the FRD yielding a total kinase reaction volume of 3 uL/ well. After 4.5 hours of room temperature incubation, 3 uL Kinase-Glo reagent was added for a final assay volume of 6 uL/ well. Luminescence was detected with the ViewLux plate reader (Perkin Elmer, Waltham, MA) after 5 min incubation using a 5 second exposure time and 2x binning.
# Sequence of Dual specificity protein kinase CLK4 (Homo sapiens) (Q9HAZ1 whole entry, looked up): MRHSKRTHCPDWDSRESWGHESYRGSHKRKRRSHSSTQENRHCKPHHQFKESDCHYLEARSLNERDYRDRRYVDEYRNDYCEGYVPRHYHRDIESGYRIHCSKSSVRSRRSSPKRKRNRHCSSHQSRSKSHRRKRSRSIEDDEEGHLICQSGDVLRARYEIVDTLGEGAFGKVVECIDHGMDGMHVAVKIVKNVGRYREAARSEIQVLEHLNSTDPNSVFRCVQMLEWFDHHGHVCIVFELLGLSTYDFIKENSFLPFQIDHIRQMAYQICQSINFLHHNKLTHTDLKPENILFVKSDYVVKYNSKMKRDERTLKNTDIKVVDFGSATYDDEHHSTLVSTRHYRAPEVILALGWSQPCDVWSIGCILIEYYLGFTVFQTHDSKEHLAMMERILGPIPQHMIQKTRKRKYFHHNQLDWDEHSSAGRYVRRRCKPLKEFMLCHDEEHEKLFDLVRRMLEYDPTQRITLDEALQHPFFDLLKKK
SMILES,Potency,"activity, negative = inhibition"
Clc1ccccc1-c1ccc2ncnc(NCc3cccs3)c2c1,7.94 µM (active),–
c1coc(CCNc2ncnc3ccc(-c4ccc5c(c4)OCO5)cc23)c1,0.0598 µM (active),–
CCOC(=O)c1ccoc1-c1ccc2ncnc(NCc3ncc[nH]3)c2c1,10.4 µM (active),–
Cc1nc(CNc2ncnc3ccc(-c4ccoc4C)cc23)cs1,0.823 µM (active),–
Cc1cc(CNc2ncnc3ccc(-c4ccc5c(c4)OCO5)cc23)c(C)o1,0.119 µM (active),–
c1csc(CCNc2ncnc3ccc(-c4ccc5c(c4)OCO5)cc23)c1,0.0463 µM (active),–
Cc1ccc(CNc2ncnc3ccc(-c4ccoc4)cc23)o1,0.519 µM (active),–
Cc1csc(CNc2ncnc3ccc(-c4ccc5c(c4)OCO5)cc23)c1,0.141 µM (active),–
Cc1ccsc1CNc1ncnc2ccc(-c3ccc4c(c3)OCO4)cc12,0.0336 µM (active),–
Cc1csc(CNc2ncnc3ccc(-c4ccco4)cc23)c1,–,-2.38% (inactive)
c1coc(-c2ccc3ncnc(NCc4cccs4)c3c2)c1,0.823 µM (active),–
CCOC(=O)c1ccc(-c2ccc3ncnc(NCc4csc(C)n4)c3c2)o1,0.654 µM (active),–
CN1CCCC1CCNc1ncnc2ccc(-c3ccc4c(c3)OCO4)cc12 (stereo not given),0.923 µM (active),–
Cc1cccc(CNc2ncnc3ccc(-c4ccccc4Cl)cc23)c1,12.6 µM (active),–
Cc1ccc(CNc2ncnc3cc(-c4ccc5c(c4)OCO5)ccc23)o1,5.98 µM (active),–
c1nc(OCc2cnc[nH]2)c2cc(-c3ccc4c(c3)OCO4)ccc2n1,6.54 µM (active),–
c1cncc(-c2ccc3ncnc(NCc4ccc5c(c4)OCO5)c3c2)c1,6.31 µM (active),–
Fc1cccc(CNc2ncnc3ccc(-c4ccoc4)cc23)c1,3.16 µM (active),–
CCN(Cc1cccs1)c1ncnc2ccc(-c3ccc4c(c3)OCO4)cc12,0.0519 µM (active),–
c1csc(CNc2ncnc3ccc(-c4ccoc4)cc23)c1,0.184 µM (active),–

SMILES,Potency,"activity, negative = inhibition"
CCn1cnc(CCN(C)c2ncnc3ccc(-c4ccc5c(c4)OCO5)cc23)c1,1.3 µM (active),–
c1nc(NCc2ccc3c(c2)OCO3)c2cc(-c3ccoc3)ccc2n1,0.631 µM (active),–
Clc1cccc(-c2ccc3ncnc(NCc4cccs4)c3c2)c1,7.94 µM (active),–
CCN(CCc1cn(C)cn1)c1ncnc2ccc(-c3ccc4c(c3)OCO4)cc12,0.519 µM (active),–
Cc1csc(CNc2ncnc3cc(-c4ccc5c(c4)OCO5)ccc23)n1,8.44 µM (active),–
Fc1cccc(CNc2ncnc3ccc(-c4cccc(Cl)c4)cc23)c1,7.08 µM (active),–
c1nc(NCc2ccc3c(c2)OCO3)c2cc(-c3ccc4c(c3)OCCO4)ccc2n1,2.24 µM (active),–
COc1cccc(-c2ccc3ncnc(NCc4cccc(C)c4)c3c2)c1,0.891 µM (active),–
c1c[nH]c(CNc2ncnc3ccc(-c4ccoc4)cc23)n1,2.92 µM (active),–
O=C(O)c1ccc(-c2ccc3ncnc(NCCc4cnc[nH]4)c3c2)o1,0.923 µM (active),–
COc1cccc(-c2ccc3ncnc(NCc4cccc(F)c4)c3c2)c1,0.631 µM (active),–
Cn1cnc(CCNc2ncnc3ccc(-c4ccc5c(c4)OCO5)cc23)c1,0.232 µM (active),–
NCCNc1ncnc2ccc(-c3ccc4c(c3)OCO4)cc12,0.0733 µM (active),–
CN(Cc1ccco1)c1ncnc2ccc(-c3ccoc3)cc12,0.316 µM (active),–
Clc1ccccc1-c1ccc2ncnc(NCc3cccnc3)c2c1,10 µM (active),–
c1cncc(CNc2ncnc3ccc(-c4ccoc4)cc23)c1,0.631 µM (active),–
CCCN(Cc1cccs1)c1ncnc2ccc(-c3ccc4c(c3)OCO4)cc12,0.116 µM (active),–
Cc1nc(CN(C)c2ncnc3cc(-c4ccc5c(c4)OCO5)ccc23)cs1,5.33 µM (active),–
Cc1cccc(CNc2ncnc3ccc(-c4ccc5c(ccn5C)c4)cc23)c1,39.8 µM (active),–
Fc1cccc(CNc2ncnc3ccc(-c4cccnc4)cc23)c1,3.98 µM (active),–
